The record followed here is PubChem BioAssay (NCI).

Molecules are shown by their SMILES. About 83,000 compounds went through this panel and 20% of them were active in at least one assay; those are over-represented in the sample as a whole.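 Percent growth is the endpoint: 0 to 100 indicates growth inhibition (40 means 60% inhibition), 0 means no net growth, and negative values indicate cell death.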 Values without a mark were called inactive. Active and inactive are the calls of the source. The calls were made as follows: active = growth percent below 10; inactive = the rest.

The test system of this assay is OVCAR-4 ovarian. Briefly: NCI-60 one-dose screen, 48 h (100 = growth as untreated, 0 = no growth, -100 = all killed). As to conditions: 10 µM unless noted.
Take `O=C(Nc1nc2ccccc2s1)Nc1ccccc1Cl`: the growth was 34.2%.

For the compound `Cc1ccc(C(=O)Nc2cc(-n3ccnc3C)cc(C(F)(F)F)c2)cc1C#Cc1cnc2cccnn12`, the growth is 15.6%.

As to `O=C(c1ccc(O)cc1)C1[C@H](c2ccc(Cl)cc2)[C@@H](c2ccccc2)NC12C(=O)Nc1ccccc12` (some centres not stated), the growth was 9.88% (active).

`COc1ccc(-c2nc3ccc(-c4nnc(SCC(=O)Nc5ccc(/C(C)=N\O)cc5)o4)cc3[nH]2)cc1`: the growth was 83.3%.

Take `C[C@H]1[C@@H](CC(=O)N[C@@H](Cc2coc3ccccc23)B(O)O)O[C@@H]2OC3(C)CC[C@H]4[C@H](C)CC[C@@H]1[C@@]24O3`: the growth is 33%.

For `Cc1cc(C(NC(=O)C2CC3(CC(Nc4cccc5c4C(=O)N(C4CCC(=O)NC4=O)C5=O)C3)C2)c2ccc3c(c2)OC(F)(F)O3)c(O)c2ncccc12` (configuration not stated), the growth was 35%.

For `NC(=O)c1ccc(-c2ccc3ncnc(N4CCc5cc(F)c(Cl)cc54)c3c2)cn1`, the growth was 88.7%.

`CCN1C(=O)N(CC)C2NNC(Sc3c(C(=O)O)c4ccccc4n(CCC(C)C)c3=O)=NC21` (configuration not stated): the growth was 46.5%.

Consider `COc1ccc2[nH]c(O)c(N=Nc3nc(-c4ccc(Cl)cc4)cs3)c2c1`, for which the growth was -49.9% (active).

`CC[C@]12C=CCN3CC[C@@]4(c5ccc(OC)cc5N(C)[C@H]4[C@@](O)(C(=O)OC)[C@@H]1OC(=O)CCCC[P+](c1ccc(F)cc1)(c1ccc(F)cc1)c1ccc(F)cc1)[C@@H]32`: the growth was 33.1%.

Turning to `COc1cccc(/C=C/c2nc3ccccc3c(=O)n2CC(=O)Nc2ccccc2)c1`, the growth was -1.67% (active).

In the case of `O=C(c1ccc(Cl)cc1)C1[C@H](c2ccccc2Cl)[C@@H](c2ccccc2)NC12C(=O)Nc1ccc(Br)cc12` (some centres not stated), the growth was -33.3% (active).

Regarding `O=C(CSc1nnc(-c2ccc(-c3nc4ccc(Cl)cc4[nH]3)cc2)o1)Nc1ccc(Cl)cc1`, the growth is 19.1%.

For the compound `N#Cc1c(NC(=O)N2CCOCC2)n(-c2ccc(OC(F)(F)F)cc2)c2cc(F)ccc12`, the growth is 87%.

Consider `O=C(N/N=C/c1ccc(Cl)o1)c1[nH]c2ccc(Br)cc2c1-c1ccccc1`, for which the growth is -22.3% (active).

Take `CC1=C(C(=O)OCc2ccccc2)C(c2cccc3ccccc23)n2c(nc3ccccc32)N1` (configuration not stated): the growth is 46.7%.

As to `CC1=NN(C2=NC(=O)C(CC(=O)Nc3ccccc3C(F)(F)F)S2)C(c2ccc(N(C)C)cc2)C1` (configuration not stated), the growth is 47.5%.

Regarding `CN1C(=O)C2(C(C#N)=C(c3ccc(Cl)cc3)Nc3c2c(-c2ccccc2)nn3-c2ccccc2)c2ccccc21` (configuration not stated), the growth was 96.1%.

Turning to `O=[N+]([O-])c1cccc(-c2nnc3c(/C=C/c4ccc(F)cc4)nc4ccccc4n23)c1`, the growth is 73.7%.

`COC(=O)c1cc(C(C)=O)n2c3ccccc3c3ccccc3c12`: the growth was 44.3%.

Regarding `CCCCCCCOc1ccc(S(=O)(=O)Nc2ccc(C)c(F)c2C(=O)O)cc1`, the growth is 90.1%.

On to `COc1ccc2[nH]cc(-c3cc4nc(-c5cn(C)c6ncc(Br)cc56)cc(N)n4n3)c2c1`, for which the growth is -36.5% (active).

`COc1ccc2c(c1)N=c1c-2cc2c(O)[nH]c(=S)n2c1=O`: the growth is 86.9%.

As to `CC(C)C[C@H](NC(=O)[C@@H]1CCCCCCCCCCC(=O)N[C@@H](CC(=O)N2CCC[C@@H]2C2CCCC2)C(=O)N1)B(O)O`, the growth was -13% (active).

As to `O=C1NC(=S)/C(=C/c2cn(-c3ccccc3)nc2-c2ccccc2)S1`, the growth is 25.4%.

Consider `CN(C)C(=O)c1cc(-c2ccc3ncnc(N4CCc5cc(F)c(Cl)cc54)c3c2)cnc1N`, for which the growth is -17.5% (active).

In the case of `N#C/C(=C/c1ccc(Cl)cc1)c1nnc(NC(=O)c2ccc(-n3c(=O)[nH]c4ccccc4c3=O)cc2)s1`, the growth is 75.3%.

With `COc1c(B(O)O)cc(F)cc1-c1nc2c(F)cc3[nH]ncc3c2c2c1CCCC2`, the growth was 39.4%.

With `O=C(CSc1nc2sc3c(c2c(=O)n1-c1ccc(Cl)cc1)CCCC3)NNC(=O)c1ccc(Br)cc1`, the growth was 64%.

Regarding `CN(C)c1ccc(/C=C/c2n(Cc3ccc4ccccc4c3)c3ccccc3[n+]2Cc2ccc3ccccc3c2)cc1`, the growth was -79% (active).

Turning to `COc1ccc2[nH]c(=O)cc(-n3ncc(C(=O)/C=C/c4cc(OC)c(OC)c(OC)c4)c3C)c2c1`, the growth is 36.5%.

For `COc1ccc(C(=O)C[n+]2cccc3c4ccccc4ccc32)cc1`, the growth is 33.4%.
